Measured values as given in the supplement of paper PMC10849652.
About 7,900 targets were measured; listed, in parts, are those with a hit and a random draw of the rest. About 0.6% of all pairs of compound and target were hits. A number with no mark means an inactive call.

Tests used:
Assay in all cases: log2 fold change, soluble protein after heating vs DMSO (PISA); higher = thermal stabilisation; K562 cells, 10 uM, 30 min; active = over 0.2 and 3.5 SD of the protein, either way, in both replicates (recomputed)
[1] = compound: CC[C@@H]1C(=O)N(C)c2cnc(Nc3ccc(C(=O)NC4CCN(C)CC4)cc3OC)nc2N1C1CCCC1
In short: (§1)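 Thermal stability values are relative to control samples and come from duplicates. They are expressed as log2 fold changes. For measurement, K562 cells (2×10^6 cells/mL) received 10 μM compound for 30 min, and aliquots were heated for 3 min over 48°C-58°C, pooled, and extracted at 4°C in PBS with 0.5% NP-40. Soluble protein, the supernatant after 21,000xg for 90 min, was quantified by TMTpro 16plex LC-MS/MS with equalised channel sums.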

volasertib = compound: CC[C@@H]1C(=O)N(C)c2cnc(Nc3ccc(C(=O)N[C@H]4CC[C@H](N5CCN(CC6CC6)CC5)CC4)cc3OC)nc2N1C(C)C [volasertib]
In short: as §1

[2] = compound: CC[C@H](C)N1C=C(C2=C(C=C(C=C21)C3=CN=C(C=C3)N4CCNCC4)C(=O)NCC5=C(C=C(NC5=O)C)C)C
In short: as §1

epoxomicin = compound: CC[C@H](C)[C@@H](C(=O)N[C@@H]([C@@H](C)O)C(=O)N[C@@H](CC(C)C)C(=O)[C@]1(CO1)C)NC(=O)[C@H]([C@@H](C)CC)N(C)C(=O)C [epoxomicin]
In short: as §1

[3] = compound: CCn1c(C(=O)N(C2CC2)C2CC2)cc2c3c(ncn3C)c(Nc3cc(C)n(C)n3)nc21
In short: as §1

[4] = compound: CCn1cc(-c2ccnc3[nH]c(-c4cccc(CN(C)C)c4)cc23)c(-c2ccc(NC(=O)N(C)C)cc2)n1
In short: as §1

[5] = compound: CN(C)CC(=O)Nc1ccc2[nH]c(=O)c3ccccc3c2c1
In short: as §1

rosiglitazone = compound: CN(CCOC1=CC=C(C=C1)C[C@H]2C(=O)NC(=O)S2)C3=CC=CC=N3 (racemic) [rosiglitazone]
In short: as §1

[6] = compound: CN1C2=C(C3=C1C(=O)N(N=C3)CC4=CC(=CC=C4)N)SC(=C2)S(=O)C
In short: as §1

[7] = compound: CN1CCC(CNc2ccc3ncc(-c4cccc(OC(F)(F)F)c4)n3n2)CC1
In short: as §1

UniProt Q15417, sequence (Q15417 whole entry, looked up): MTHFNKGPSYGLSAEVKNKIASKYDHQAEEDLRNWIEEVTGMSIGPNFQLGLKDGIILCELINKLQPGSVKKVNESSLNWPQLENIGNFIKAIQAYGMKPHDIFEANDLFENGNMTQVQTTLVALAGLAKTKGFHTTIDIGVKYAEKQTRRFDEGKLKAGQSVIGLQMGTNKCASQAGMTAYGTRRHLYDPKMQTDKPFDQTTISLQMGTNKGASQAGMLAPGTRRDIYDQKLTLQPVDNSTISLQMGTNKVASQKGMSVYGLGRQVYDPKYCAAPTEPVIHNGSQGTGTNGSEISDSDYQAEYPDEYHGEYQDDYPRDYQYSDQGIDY
UniProt Q9H444, sequence (Q9H444 whole entry, looked up): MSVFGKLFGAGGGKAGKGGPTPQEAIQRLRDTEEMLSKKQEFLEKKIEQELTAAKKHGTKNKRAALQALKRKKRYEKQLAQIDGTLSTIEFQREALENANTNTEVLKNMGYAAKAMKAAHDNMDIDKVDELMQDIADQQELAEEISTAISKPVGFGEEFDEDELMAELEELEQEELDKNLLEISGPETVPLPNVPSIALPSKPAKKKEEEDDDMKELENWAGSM
UniProt Q96GQ5, sequence (Q96GQ5 whole entry, looked up): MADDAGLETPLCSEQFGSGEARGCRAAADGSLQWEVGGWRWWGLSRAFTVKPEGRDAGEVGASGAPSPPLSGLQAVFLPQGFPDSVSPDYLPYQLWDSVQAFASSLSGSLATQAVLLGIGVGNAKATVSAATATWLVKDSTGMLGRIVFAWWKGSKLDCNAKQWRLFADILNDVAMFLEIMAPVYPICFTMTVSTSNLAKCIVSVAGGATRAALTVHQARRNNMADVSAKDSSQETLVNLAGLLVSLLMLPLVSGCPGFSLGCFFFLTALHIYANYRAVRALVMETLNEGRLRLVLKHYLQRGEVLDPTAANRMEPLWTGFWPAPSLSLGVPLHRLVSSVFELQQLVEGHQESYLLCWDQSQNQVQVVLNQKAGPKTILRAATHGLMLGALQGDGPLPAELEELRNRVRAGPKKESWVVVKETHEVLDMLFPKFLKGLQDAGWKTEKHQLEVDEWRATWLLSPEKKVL
UniProt Q00587, sequence (Q00587 whole entry, looked up): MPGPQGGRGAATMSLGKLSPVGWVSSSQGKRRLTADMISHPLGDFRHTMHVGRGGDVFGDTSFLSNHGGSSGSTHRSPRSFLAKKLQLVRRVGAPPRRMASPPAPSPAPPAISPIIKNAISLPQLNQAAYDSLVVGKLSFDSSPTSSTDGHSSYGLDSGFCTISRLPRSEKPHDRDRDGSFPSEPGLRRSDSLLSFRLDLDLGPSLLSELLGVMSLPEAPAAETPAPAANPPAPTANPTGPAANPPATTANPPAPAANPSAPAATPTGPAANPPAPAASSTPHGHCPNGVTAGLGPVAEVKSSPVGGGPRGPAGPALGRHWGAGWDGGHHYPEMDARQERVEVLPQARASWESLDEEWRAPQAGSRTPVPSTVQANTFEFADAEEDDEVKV
UniProt Q13555, sequence (Q13555 whole entry, looked up): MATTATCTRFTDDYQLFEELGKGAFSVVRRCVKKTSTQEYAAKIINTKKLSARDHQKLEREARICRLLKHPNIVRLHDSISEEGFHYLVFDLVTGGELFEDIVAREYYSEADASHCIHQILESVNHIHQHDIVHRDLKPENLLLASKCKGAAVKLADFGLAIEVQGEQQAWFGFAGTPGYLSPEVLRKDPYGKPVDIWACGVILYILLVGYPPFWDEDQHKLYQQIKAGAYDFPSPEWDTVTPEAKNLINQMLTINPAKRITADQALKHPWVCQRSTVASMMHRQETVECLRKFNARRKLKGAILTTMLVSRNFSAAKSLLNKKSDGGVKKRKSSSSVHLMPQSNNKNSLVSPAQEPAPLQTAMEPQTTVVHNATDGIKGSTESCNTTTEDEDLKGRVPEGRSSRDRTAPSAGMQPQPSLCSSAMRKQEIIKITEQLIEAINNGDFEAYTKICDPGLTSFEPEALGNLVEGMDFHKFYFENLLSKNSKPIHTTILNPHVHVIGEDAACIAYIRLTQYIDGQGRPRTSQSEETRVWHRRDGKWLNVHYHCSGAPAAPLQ
UniProt Q14839, sequence (Q14839 whole entry, looked up): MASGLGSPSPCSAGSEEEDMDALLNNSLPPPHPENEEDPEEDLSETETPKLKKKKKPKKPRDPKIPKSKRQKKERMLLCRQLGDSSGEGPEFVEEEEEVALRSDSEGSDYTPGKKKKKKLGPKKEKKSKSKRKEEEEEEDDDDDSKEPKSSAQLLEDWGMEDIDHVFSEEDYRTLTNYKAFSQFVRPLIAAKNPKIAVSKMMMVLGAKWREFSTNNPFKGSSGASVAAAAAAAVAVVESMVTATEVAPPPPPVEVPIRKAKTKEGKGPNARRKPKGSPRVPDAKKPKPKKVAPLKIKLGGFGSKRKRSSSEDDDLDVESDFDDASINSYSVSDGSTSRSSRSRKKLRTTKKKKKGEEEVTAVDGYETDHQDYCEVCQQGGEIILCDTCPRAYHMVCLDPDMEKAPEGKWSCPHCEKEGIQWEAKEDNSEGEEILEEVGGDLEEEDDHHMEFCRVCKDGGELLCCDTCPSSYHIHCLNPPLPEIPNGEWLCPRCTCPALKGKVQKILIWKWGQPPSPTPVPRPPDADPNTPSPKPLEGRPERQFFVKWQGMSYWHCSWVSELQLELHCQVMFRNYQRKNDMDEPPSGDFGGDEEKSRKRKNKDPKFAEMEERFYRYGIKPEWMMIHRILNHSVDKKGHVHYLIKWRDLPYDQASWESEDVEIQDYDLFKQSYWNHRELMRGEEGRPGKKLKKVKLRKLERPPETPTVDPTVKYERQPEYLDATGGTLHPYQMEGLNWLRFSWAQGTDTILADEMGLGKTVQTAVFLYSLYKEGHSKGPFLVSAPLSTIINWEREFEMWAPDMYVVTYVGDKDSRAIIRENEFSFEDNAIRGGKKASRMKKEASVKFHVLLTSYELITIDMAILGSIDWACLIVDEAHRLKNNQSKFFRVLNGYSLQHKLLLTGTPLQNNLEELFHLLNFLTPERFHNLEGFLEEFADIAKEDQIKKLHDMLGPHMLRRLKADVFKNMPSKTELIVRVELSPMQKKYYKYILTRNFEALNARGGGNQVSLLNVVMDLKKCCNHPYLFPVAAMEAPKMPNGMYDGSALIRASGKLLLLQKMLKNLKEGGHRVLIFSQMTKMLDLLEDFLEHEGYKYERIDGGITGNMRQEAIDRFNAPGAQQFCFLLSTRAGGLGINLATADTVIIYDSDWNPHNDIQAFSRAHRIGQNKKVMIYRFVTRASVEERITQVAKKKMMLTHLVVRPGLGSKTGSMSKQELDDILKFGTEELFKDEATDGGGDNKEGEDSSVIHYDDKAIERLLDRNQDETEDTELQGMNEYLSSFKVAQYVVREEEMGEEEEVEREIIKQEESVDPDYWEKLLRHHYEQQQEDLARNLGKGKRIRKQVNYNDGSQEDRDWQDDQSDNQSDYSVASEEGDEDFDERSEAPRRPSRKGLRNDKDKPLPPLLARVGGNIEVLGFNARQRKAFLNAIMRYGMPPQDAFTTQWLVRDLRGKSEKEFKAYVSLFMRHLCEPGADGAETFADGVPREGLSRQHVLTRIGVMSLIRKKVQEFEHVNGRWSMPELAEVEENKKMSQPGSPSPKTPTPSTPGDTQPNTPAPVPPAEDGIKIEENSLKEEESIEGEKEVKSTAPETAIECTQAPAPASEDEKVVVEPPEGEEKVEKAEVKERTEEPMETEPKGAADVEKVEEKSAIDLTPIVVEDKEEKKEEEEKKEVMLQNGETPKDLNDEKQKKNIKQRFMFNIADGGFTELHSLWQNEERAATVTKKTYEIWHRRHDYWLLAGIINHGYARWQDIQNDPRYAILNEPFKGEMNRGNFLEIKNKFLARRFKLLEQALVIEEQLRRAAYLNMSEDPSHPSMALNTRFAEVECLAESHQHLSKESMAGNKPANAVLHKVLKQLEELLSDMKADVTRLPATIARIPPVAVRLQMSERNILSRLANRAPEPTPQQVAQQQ
UniProt O15234, sequence (O15234 whole entry, looked up): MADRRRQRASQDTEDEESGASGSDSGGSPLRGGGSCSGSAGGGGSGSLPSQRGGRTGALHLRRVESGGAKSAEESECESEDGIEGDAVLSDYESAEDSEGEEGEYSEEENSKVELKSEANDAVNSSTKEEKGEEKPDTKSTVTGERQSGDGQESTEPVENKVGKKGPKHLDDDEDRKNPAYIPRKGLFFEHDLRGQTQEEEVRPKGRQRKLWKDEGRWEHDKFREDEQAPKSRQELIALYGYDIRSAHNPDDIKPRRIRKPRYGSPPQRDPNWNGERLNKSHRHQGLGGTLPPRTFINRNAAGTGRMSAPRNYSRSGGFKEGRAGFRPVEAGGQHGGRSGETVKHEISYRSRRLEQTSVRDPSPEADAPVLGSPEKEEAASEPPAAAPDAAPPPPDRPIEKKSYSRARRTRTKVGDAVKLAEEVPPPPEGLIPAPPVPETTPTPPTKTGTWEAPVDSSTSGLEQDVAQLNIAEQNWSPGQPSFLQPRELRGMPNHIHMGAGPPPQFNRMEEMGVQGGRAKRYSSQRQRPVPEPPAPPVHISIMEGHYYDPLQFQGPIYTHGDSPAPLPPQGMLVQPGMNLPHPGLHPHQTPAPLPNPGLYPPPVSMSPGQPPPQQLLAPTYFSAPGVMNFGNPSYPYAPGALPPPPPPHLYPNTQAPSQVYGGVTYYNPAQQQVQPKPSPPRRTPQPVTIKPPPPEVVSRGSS
UniProt P15954, sequence (P15954 whole entry, looked up): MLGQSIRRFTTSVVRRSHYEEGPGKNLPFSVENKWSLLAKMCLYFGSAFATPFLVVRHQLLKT
UniProt P60033, sequence (P60033 whole entry, looked up): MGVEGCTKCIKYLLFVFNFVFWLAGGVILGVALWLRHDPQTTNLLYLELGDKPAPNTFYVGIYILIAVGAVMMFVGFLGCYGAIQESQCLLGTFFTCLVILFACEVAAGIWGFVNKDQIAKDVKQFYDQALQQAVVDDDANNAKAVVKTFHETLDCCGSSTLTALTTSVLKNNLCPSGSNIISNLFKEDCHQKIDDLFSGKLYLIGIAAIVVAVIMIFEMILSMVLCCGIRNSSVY

Target	log2 fold change [1]	log2 fold change (volasertib)	log2 fold change [2]	log2 fold change (epoxomicin)	log2 fold change [3]	log2 fold change [4]	log2 fold change [5]	log2 fold change (rosiglitazone)	log2 fold change [6]	log2 fold change [7]
COX7C (UniProt P15954)	0.035	-0.163	-0.114	0.203	-0.01	0.095	-0.058	-0.025	-0.026	-0.052
C16orf58 (UniProt Q96GQ5)	-0.055	-0.013	-0.005	0.029	0.015	-0.018	0.006	0.039	-0.037	-0.086
CD81 (UniProt P60033)	0.393 (active)	0.193	-0.06	0.013	0.058	-0.226	0.098	0.013	-0.139	0.145
CAMK2G isoform 6 (UniProt Q13555)	0.095	-0.15	0.072	-0.028	-0.063	0.042	0.035	-0.008	0.064	-0.319
CNN3 (UniProt Q15417)	-0.08	-0.368 (active)	0.072	0.066	0.005	0.008	0.106	0.058	-0.018	-0.055
CDC42EP1 (UniProt Q00587)	-0.005	0.058	0.057	0.032	-0.096	-0.051	-0.016	0.093	0.039	-0.554 (active)
CDAN1 (UniProt Q8IWY9)	-0.079	-0.15	-0.041	0.014	0.04	-0.047	-0.058	0.045	-0.022	-0.001
CASC3 (UniProt O15234)	0.303	0.272	-0.068	-0.058	0.016	0.087	-0.081	0.015	0.102	0.02
CHMP4B (UniProt Q9H444)	-0.05	0.062	-0.044	-0.008	0.043	-0.065	-0.053	-0.031	-0.057	-0.033
CPSF3 (UniProt Q9UKF6)	-0.105	-0.252 (active)	0.043	-0.013	-0.032	-0.008	0.033	0.014	-0.032	0.003
CIZ1 (UniProt Q9ULV3)	0.071	-0.022	0.046	0.086	-0.008	0.017	-0.011	-0.034	0.015	-0.035
CHD4 isoform 2 (UniProt Q14839)	-0.124	-0.382	0.158	0.069	-0.051	0.098	0.048	0.058	0.1	-0.073
CLUH, A0A494C0R8	0.183	0.42	0.006	-0.017	0.066	0.078	0.116	0.068	0.101	0.203
C4A (UniProt P0C0L4)	-0.147	-0.216	-0.048	-0.316	-0.079	0.197	0	0.154	0.223	-0.32
CPD (UniProt O75976)	-0.152	-0.33	-0.017	0.025	0.036	-0.044	-0.024	0.002	0.029	-0.399 (active)
